About 2,000 (36%) of roughly 5,500 compounds were called active. About 18% were inconclusive and are not listed. Cut-off read from the data, not from the text of the source: active = normalized growth mostly below about 0.91 (no sharp cut-off); inconclusive = no clear call, values can overlap the other calls; inactive = mostly above about 0.92. The list shows a part of the results.
Experiment: chemical genetic growth profiling, strain panel (AID 1159580);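 note: tested at 20 µM; growth read once vehicle control cultures reached saturation at 30 °C; 1 = growth at the plate median or of vehicle wells; lower values mean less growth of the strain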
Settings: growth OD

Measured: normalized growth

O[C@H]1C=C2CCN3Cc4cc5c(cc4C(C23)[C@@H]1O)OCO5 (stereo partly specified)
inactive: S. cerevisiae deletion strains, locus YBR021W, strain FUR4, stronger effect = lower value 1.05 | S. cerevisiae deletion strains, locus YDL185W, strain tfp1, stronger effect = lower value 0.965 | S. cerevisiae deletion strains, locus YKL068W, stronger effect = lower value 0.953 | S. cerevisiae deletion strains, locus YLR039C, strain RIC1, stronger effect = lower value 1.08 | S. cerevisiae deletion strains, locus YMR307W, strain GAS1, stronger effect = lower value 1.35 | S. cerevisiae deletion strains, locus YNL298W, strain CLA4, stronger effect = lower value 0.931 | S. cerevisiae deletion strains, locus YOL006C, strain TOP1, stronger effect = lower value 0.726 | S. cerevisiae deletion strains, locus YPR141C, strain kar3, stronger effect = lower value 0.976 | S. cerevisiae deletion strains, locus YPR163C, strain tif3, stronger effect = lower value 0.931
active: S. cerevisiae deletion strains, locus YBR229C, strain ROT2, stronger effect = lower value 0.665 | S. cerevisiae deletion strains, locus YCL029C, strain bik1, stronger effect = lower value 0.331 | S. cerevisiae deletion strains, locus YDL035C, strain GPR1, stronger effect = lower value 0.434 | S. cerevisiae deletion strains, locus YDL074C, strain BRE1, stronger effect = lower value 0.485 | S. cerevisiae deletion strains, locus YDL101C, strain DUN1, stronger effect = lower value 0.575 | S. cerevisiae deletion strains, locus YDL192W, strain arf1, stronger effect = lower value 0.591 | S. cerevisiae deletion strains, locus YDR101C, strain arx1, stronger effect = lower value 0.272 | S. cerevisiae deletion strains, locus YDR162C, strain NBP2, stronger effect = lower value 0.566 | S. cerevisiae deletion strains, locus YDR318W, strain mcm21, stronger effect = lower value 0.466 | S. cerevisiae deletion strains, locus YDR388W, stronger effect = lower value 0.514 | S. cerevisiae deletion strains, locus YDR502C, strain sam2, stronger effect = lower value 0.412 | S. cerevisiae deletion strains, locus YEL061C, strain CIN8, stronger effect = lower value 0.737 | S. cerevisiae deletion strains, locus YER110C, stronger effect = lower value 0.573 | S. cerevisiae deletion strains, locus YER155C, strain BEM2, stronger effect = lower value 0.87 | S. cerevisiae deletion strains, locus YER167W, strain BCK2, stronger effect = lower value 0.5 | S. cerevisiae deletion strains, locus YGL078C, strain dbp3, stronger effect = lower value 0.812 | S. cerevisiae deletion strains, locus YGL086W, strain mad1, stronger effect = lower value 0.541 | S. cerevisiae deletion strains, locus YGL248W, strain PDE1, stronger effect = lower value 0.398 | S. cerevisiae deletion strains, locus YGR078C, strain PAC10, stronger effect = lower value 0.615 | S. cerevisiae deletion strains, locus YGR135W, strain pre9, stronger effect = lower value 0.459 | S. cerevisiae deletion strains, locus YGR252W, strain gcn5, stronger effect = lower value 0.636 | S. cerevisiae deletion strains, locus YHR079C, strain IRE1 (second series), stronger effect = lower value 0.38 | S. cerevisiae deletion strains, locus YHR094C, strain hxt1, stronger effect = lower value 0.478 | S. cerevisiae deletion strains, locus YHR129C, strain ARP1, stronger effect = lower value 0.613 | S. cerevisiae deletion strains, locus YHR200W, strain rpn10, stronger effect = lower value 0.549 | S. cerevisiae deletion strains, locus YIL066C, strain RNR3, stronger effect = lower value 0.678 | S. cerevisiae deletion strains, locus YIL073C, strain SPO22, stronger effect = lower value 0.402 | S. cerevisiae deletion strains, locus YIL125W, strain kgd1, stronger effect = lower value 0.857 | S. cerevisiae deletion strains, locus YIR030C, strain dcg1, stronger effect = lower value 0.558 | S. cerevisiae deletion strains, locus YJL095W, strain BCK1, stronger effect = lower value 0.448 | S. cerevisiae deletion strains, locus YJL134W, strain LCB3, stronger effect = lower value 0.757 | S. cerevisiae deletion strains, locus YJL168C, strain set2, stronger effect = lower value 0.837 | S. cerevisiae deletion strains, locus YJL187C, strain SWE1 (second series), stronger effect = lower value 0.373 | S. cerevisiae deletion strains, locus YJR075W, strain HOC1, stronger effect = lower value 0.53 | S. cerevisiae deletion strains, locus YKL009W, strain mrt4, stronger effect = lower value 0.858 | S. cerevisiae deletion strains, locus YKL085W, strain MDH1 (second series), stronger effect = lower value 0.897 | S. cerevisiae deletion strains, locus YKL085W, strain MDH1, stronger effect = lower value 0.897 | S. cerevisiae deletion strains, locus YKL190W, strain CNB1, stronger effect = lower value 0.659 | S. cerevisiae deletion strains, locus YKR001C, strain vps1, stronger effect = lower value 0.558 | S. cerevisiae deletion strains, locus YLR058C, strain SHM2, stronger effect = lower value 0.395 | S. cerevisiae deletion strains, locus YLR102C, strain apc9, stronger effect = lower value 0.49 | S. cerevisiae deletion strains, locus YLR268W, strain sec22, stronger effect = lower value 0.454 | S. cerevisiae deletion strains, locus YLR330W, strain CHS5, stronger effect = lower value 0.656 | S. cerevisiae deletion strains, locus YLR342W, strain FKS1 (second series), stronger effect = lower value 0.483 | S. cerevisiae deletion strains, locus YLR371W, strain rom2, stronger effect = lower value 0.55 | S. cerevisiae deletion strains, locus YLR418C, strain cdc73, stronger effect = lower value 0.707 | S. cerevisiae deletion strains, locus YML016C, strain PPZ1, stronger effect = lower value 0.632 | S. cerevisiae deletion strains, locus YML032C, strain rad52, stronger effect = lower value 0.367 | S. cerevisiae deletion strains, locus YML124C, strain tub3, stronger effect = lower value 0.538 | S. cerevisiae deletion strains, locus YMR078C, strain ctf18, stronger effect = lower value 0.713 | S. cerevisiae deletion strains, locus YMR223W, strain ubp8, stronger effect = lower value 0.33 | S. cerevisiae deletion strains, locus YNL067W, strain RPL9B, stronger effect = lower value 0.495 | S. cerevisiae deletion strains, locus YNL128W, strain TEP1, stronger effect = lower value 0.466 | S. cerevisiae deletion strains, locus YNL233W, strain BNI4, stronger effect = lower value 0.557 | S. cerevisiae deletion strains, locus YNL250W, strain rad50, stronger effect = lower value 0.852 | S. cerevisiae deletion strains, locus YNL271C, strain bni1, stronger effect = lower value 0.908 | S. cerevisiae deletion strains, locus YNL307C, strain MCK1, stronger effect = lower value 0.694 | S. cerevisiae deletion strains, locus YNR052C, strain pop2, stronger effect = lower value 0.605 | S. cerevisiae deletion strains, locus YOL012C, strain htz1 2.41 [resistant] | S. cerevisiae deletion strains, locus YOL147C, strain pex11, stronger effect = lower value 0.498 | S. cerevisiae deletion strains, locus YOR061W, strain CKA2, stronger effect = lower value 0.565 | S. cerevisiae deletion strains, locus YOR069W, strain VPS5, stronger effect = lower value 0.657 | S. cerevisiae deletion strains, locus YOR136W, strain idh2, stronger effect = lower value 0.731 | S. cerevisiae deletion strains, locus YOR144C, strain elg1, stronger effect = lower value 0.47 | S. cerevisiae deletion strains, locus YOR184W, strain ser1, stronger effect = lower value 0.545 | S. cerevisiae deletion strains, locus YOR316C, strain cot1, stronger effect = lower value 0.599 | S. cerevisiae deletion strains, locus YPL055C, strain LGE1, stronger effect = lower value 0.627 | S. cerevisiae deletion strains, locus YPL241C, strain CIN2, stronger effect = lower value 0.74 | S. cerevisiae deletion strains, locus YPR119W, strain clb2, stronger effect = lower value 0.715 | S. cerevisiae deletion strains, locus YPR167C, strain met16, stronger effect = lower value 0.523 | S. cerevisiae deletion strains, strain wtn01, stronger effect = lower value 0.449 | S. cerevisiae strains, strain wild type, stronger effect = lower value 0.448

Reference: PubChem BioAssay AID1159580 (chemical genetic matrix, 2015)
